Compounds without any hit were thinned out: in the full panel of roughly 79,000, 15% have a hit. Calls of active or inactive are those of the source. Cut-off read from the data, not from the text of the source: active = growth inhibition above about 70%; inactive = the rest.
Key:
[1] = NCI Yeast Anticancer Drug Screen. Data for the rad52 strain (AID 147);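 note: 0% = growth of vehicle-treated control cultures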; details: S. cerevisiae rad52 mutant growth inhibition, active compounds read high
Summary of the method: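 Screen used a yeast mutant impaired in DNA repair. After compound exposure, growth was measured. Values reflect inhibition compared with vehicle-treated cells.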

[2] = NCI Yeast Anticancer Drug Screen. Data for the wt1 strain (AID 149);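 note: 0% = growth of vehicle-treated wt1 cultures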; details: S. cerevisiae wt1 strain (SPY 50644) growth inhibition, active compounds read high
Summary of the method: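 Using yeast strain wt1, compound-induced growth inhibition was determined against vehicle-treated cultures.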

[3] = NCI Yeast Anticancer Drug Screen. Data for the rad50EPP+ strain (AID 151);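 note: 0% = growth of vehicle-treated control cultures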; details: S. cerevisiae rad50 mutant strain, active compounds read high
Summary of the method: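 Exposing the rad50EPP+ strain to each compound, growth was compared with vehicle-only cultures to give inhibition.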

[4] = NCI Yeast Anticancer Drug Screen. Data for the mgt1 strain (AID 153); details: S. cerevisiae mgt1 mutant growth inhibition, active compounds read high
Summary of the method: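 Genetically defined yeast (mgt1) treated with compound; inhibition of growth expressed against vehicle-treated controls.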

[5] = NCI Yeast Anticancer Drug Screen. Data for the rad50 strain (AID 155);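 note: 0% = growth of vehicle-only cultures of the same strain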; details: S. cerevisiae rad50 strain growth inhibition, active compounds read high
Summary of the method: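 Relative growth inhibition (compound vs vehicle) was measured in yeast with a defined repair-gene alteration.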

[6] = NCI Yeast Anticancer Drug Screen. Data for the mec2-1 strain (AID 157); details: S. cerevisiae mec2-1 strain, active compounds read high
Summary of the method: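 Readout is yeast growth inhibition, normalised to vehicle-treated controls, in the mec2-1 strain exposed to compound.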

[7] = NCI Yeast Anticancer Drug Screen. Data for the rad14 strain (AID 159);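 note: 0% = growth of vehicle-treated control cultures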; details: S. cerevisiae rad14 strain growth inhibition, active compounds read high
Summary of the method: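 Screen for anticancer potential: a yeast strain altered in DNA damage repair is grown with compound, and reduced growth is quantified against vehicle controls.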

[8] = NCI Yeast Anticancer Drug Screen. Data for the sgs1 mgt1 strain (AID 161);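 note: 0% = growth of cultures given vehicle only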; details: S. cerevisiae sgs1 mgt1 strain, active compounds read high
Summary of the method: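 This yeast growth screen uses a strain with defined DNA-repair lesions; compound-treated growth is compared with vehicle-treated growth.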

[9] = NCI Yeast Anticancer Drug Screen. Data for the CLN2oe strain (AID 163);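 note: 0% = growth of vehicle-only control cultures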; details: S. cerevisiae CLN2oe strain, active compounds read high
Summary of the method: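 Values reflect how much compound exposure reduced yeast growth, referenced to vehicle-exposed cells. Assay organism is a strain with a defined genetic change affecting cell-cycle control.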

[10] = NCI Yeast Anticancer Drug Screen. Data for the cln2 rad14 strain (AID 165);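 note: 0% = growth equal to vehicle treated cultures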; details: S. cerevisiae cln2 rad14 strain, active compounds read high
Summary of the method: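 Relative to vehicle controls, growth inhibition of compound-treated cln2 rad14 yeast was recorded.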

[11] = NCI Yeast Anticancer Drug Screen. Data for the bub3 strain (AID 167); details: S. cerevisiae bub3 mutant strain, active compounds read high
Summary of the method: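 Screening used yeast with an engineered genetic alteration affecting cell cycle control. Compound-exposed cultures were compared with vehicle cultures, and reduced growth was taken as inhibition.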

[12] = NCI Yeast Anticancer Drug Screen. Data for the wt2 strain (AID 169);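 note: 0% = growth of vehicle-treated yeast cultures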; details: S. cerevisiae wt2 strain growth inhibition, active compounds read high
Summary of the method: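 Values express reduction in yeast growth under compound treatment, referenced to vehicle-treated cells.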

[13] = NCI Yeast Anticancer Drug Screen. Data for the mlh1 strain (AID 171);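 note: 0% = growth of vehicle-treated control cultures of the same strain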; details: S. cerevisiae mlh1 strain growth inhibition, active compounds read high
Summary of the method: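 Steps: expose the defined-mutant yeast strain to compound; expose a parallel culture to vehicle; measure growth; express compound effect as inhibition relative to the vehicle culture.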

[14] = NCI Yeast Anticancer Drug Screen. Data for the sgs1 strain (AID 173);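 note: 0% = growth of vehicle-only control cultures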; details: S. cerevisiae sgs1 mutant, active compounds read high
Summary of the method: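 Treat defined-mutant yeast with compound; measure growth; calculate inhibition relative to vehicle-treated cells.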

[15] = NCI Yeast Anticancer Drug Screen. Data for the mlh1 rad18 strain (AID 175); details: S. cerevisiae mlh1 rad18 strain growth inhibition, active compounds read high
Summary of the method: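 Test agents were incubated with a yeast strain of defined genotype (DNA damage repair defect). Inhibition of growth was derived by comparison with vehicle-exposed cultures.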

[16] = NCI Yeast Anticancer Drug Screen. Data for the rad18 strain (AID 177); details: S. cerevisiae rad18 mutant growth inhibition, active compounds read high
Summary of the method: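 A genetically defined yeast mutant impaired in DNA damage repair was treated with test compounds, then its growth was measured against cultures receiving vehicle alone.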

[17] = at 5.0 µM (retest, dose inferred, filed as 0.5)
[18] = at 50.0 µM (retest, dose inferred, filed as 5.0)

Measured: growth inhibition

O=c1[nH]c2c([N+](=O)[O-])cccc2c2ccccc12
inactive: [1]; at 1.2 µM -1% | [1]; at 3.7 µM 0% | [1]; at 11.0 µM 6% | [1]; at 33.0 µM 40% | [2]; at 1.2 µM -3% | [2]; at 3.7 µM -2% | [2]; at 11.0 µM -2% | [2]; at 33.0 µM 5% | [3]; at 1.2 µM 5% | [3]; at 3.7 µM 12% | [3]; at 11.0 µM 26% | [3]; at 33.0 µM 52% | [4]; at 1.2 µM -4% | [4]; at 3.7 µM -3% | [4]; at 11.0 µM -3% | [4]; at 33.0 µM 19% | [5]; at 1.2 µM 2% | [5]; at 3.7 µM -42% | [5]; [17] 7% | [5]; at 11.0 µM 33% | [5]; at 33.0 µM 53% | [6]; at 1.2 µM 0% | [6]; at 3.7 µM 0% | [6]; [17] 4% | [6]; at 11.0 µM 3% | [6]; at 33.0 µM 17% | [6]; [18] 52% | [7]; at 1.2 µM 2% | [7]; at 3.7 µM 5% | [7]; at 11.0 µM 12% | [7]; at 33.0 µM 24% | [8]; [17] 2% | [8]; [18] 51% | [9]; at 1.2 µM -13% | [9]; at 3.7 µM -15% | [9]; at 11.0 µM -16% | [9]; at 33.0 µM -29% | [9]; at 100.0 µM 12% | [10]; [17] -13% | [10]; [18] 11% | [11]; at 1.2 µM -4% | [11]; at 3.7 µM -6% | [11]; [17] 3% | [11]; at 11.0 µM 0% | [11]; at 33.0 µM 28% | [12]; at 1.2 µM -2% | [12]; at 3.7 µM 6% | [12]; at 11.0 µM -1% | [12]; at 33.0 µM 12% | [13]; at 1.2 µM -2% | [13]; at 3.7 µM -2% | [13]; at 11.0 µM 0% | [13]; at 33.0 µM 18% | [14]; at 1.2 µM -2% | [14]; at 3.7 µM 0% | [14]; at 11.0 µM 7% | [14]; at 33.0 µM 40% | [15]; [17] 4% | [15]; [18] 41% | [16]; at 1.2 µM 3% | [16]; at 3.7 µM 9% | [16]; at 11.0 µM 26%
active: [1]; at 100.0 µM 89% | [2]; at 100.0 µM 73% | [3]; at 100.0 µM 76% | [4]; at 100.0 µM 90% | [5]; [18] 80% | [5]; at 50.0 µM 96.2% | [5]; at 100.0 µM 95% | [6]; at 50.0 µM 96% | [6]; at 100.0 µM 89% | [7]; at 100.0 µM 86% | [8]; at 50.0 µM 96.8% | [10]; at 50.0 µM 93% | [11]; [18] 72% | [11]; at 50.0 µM 95% | [11]; at 100.0 µM 90% | [12]; at 100.0 µM 84% | [13]; at 100.0 µM 88% | [14]; at 100.0 µM 90% | [15]; at 50.0 µM 96.2% | [16]; at 33.0 µM 73% | [16]; at 100.0 µM 96%

Reference: PubChem BioAssay (NCI)
